Screening data from PubChem.
A selection: hits, their analogues and other compounds. The true share with any hit is near 19%.
DT40 TDP1 CPT: growth inhibition of DT40 Tdp1-/-;hTDP1 cells with camptothecin (screen for TDP1 inhibitors); AID 686979; 420,000 compounds, 12% hits; chicken DT40 Tdp1-/-;hTDP1 cells + 20 nM CPT, ATP luminescence, 48 h; Potency, µM (doses to about 46.2 µM), for the others: at the top dose activity change, negative = growth inhibition, hits mostly inhibitors; further: potency means the concentration at half of the fitted maximal effect; nearly all actives have a fitted effect of over 55% in size
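Chicken DT40 Tdp1-/- cells complemented with human TDP1, 400 cells/well, exposed to compounds plus 20 nM camptothecin for at least 48 h at 37 C; viability read as ATP content by CellTiter-Glo luminescence.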
TDP1 cell noCPT: qHTS for Inhibitors of human tyrosyl-DNA phosphodiesterase 1 (TDP1): qHTS in cells in absence of CPT; Potency, µM (doses to about 46.2 µM), inactives show top-dose activity change, negative = growth inhibition, most hits filed as inhibitors; DT40 Tdp1-/- hTDP1 cells, no CPT, ATP luminescence, 48 h; 420,000 compounds, 15% hits; AID 686978, 2013; further: potency means the concentration at half of the fitted maximal effect; nearly all actives have a fitted effect of over 55% in size
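Compound effects on proliferation are scored in DT40 Tdp1-/-;hTDP1 cells in the absence of CPT. ATP levels (CellTiter-Glo luminescence) are recorded after a ≥48 hr, 37 °C incubation.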
IL1B secr inh: inhibitors of inflammasome signaling (IL-1 beta secretion). 360,000 compounds, 4.7% hits. THP-1 LPS/ATP IL-1B secretion, AlphaLISA, 16 h; active compounds read low. activity change, % at 57.5 µM; in the data active means activity change below about -50%; inconclusive means mostly about -30% to -49%
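Secreted IL-1B measured by AlphaLISA bead assay after 16 h compound exposure of THP-1 cells; compounds (final up to 57.5 uM) added 1 h before LPS (250 ng/mL) and ATP (1.25 mM) stimulation; lower signal means less secretion.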
ELG1 DNA repair: blocks ELG1-dependent DNA repair in HEK293T cells; HEK293T ELG1-luciferase reporter, luminescence, 16 h; DNA damage induced by 5-fluorouridine; Potency, µM (top dose mostly 46.1 µM), for the others: at the top dose activity change, negative = inhibition, most hits filed as inhibitors; 330,000 compounds, 2.3% hits; AID 504467; further: potency means the concentration at half of the fitted maximal effect; nearly all actives have a fitted effect of over 55% in size
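In this reporter screen, reduction of luminescence relative to DMSO vehicle indicated activity. Compounds and 5-fluorouridine were added together to 2,000 cells per well, incubated for 16 hr at 37 °C, then developed with ONE-Glo.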
Giardia killer: kills Giardia lamblia; activity change, % at 7.66 µM, hits read low; Giardia lamblia trophozoite viability; 340,000 compounds, 0.15% hits; in the data active means activity change below about -80%; inconclusive means between about -30% and that limit;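 further: parasites exposed to compound for two days anaerobically before the ATP read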
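Giardia trophozoites, 100 cells per well, were exposed to compounds for 48 hrs at 37 deg C under anaerobic conditions; viability was then read as ATP content by bioluminescence after 15-30 min at room temperature.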
TDP1 block: TDP1 (human) enzyme inhibition; Q9NUW8; recombinant TDP1, AlphaScreen DNA substrate cleavage; Potency, µM (top dose mostly 130 µM), for the others: at the highest dose activity change, negative = inhibition, hits mostly inhibitors; 350,000 compounds, 0.28% hits; further: potency means the concentration at half of the fitted maximal effect; nearly all actives have a fitted effect of over 40% in size
Target sequence (Q9NUW8 whole entry, looked up): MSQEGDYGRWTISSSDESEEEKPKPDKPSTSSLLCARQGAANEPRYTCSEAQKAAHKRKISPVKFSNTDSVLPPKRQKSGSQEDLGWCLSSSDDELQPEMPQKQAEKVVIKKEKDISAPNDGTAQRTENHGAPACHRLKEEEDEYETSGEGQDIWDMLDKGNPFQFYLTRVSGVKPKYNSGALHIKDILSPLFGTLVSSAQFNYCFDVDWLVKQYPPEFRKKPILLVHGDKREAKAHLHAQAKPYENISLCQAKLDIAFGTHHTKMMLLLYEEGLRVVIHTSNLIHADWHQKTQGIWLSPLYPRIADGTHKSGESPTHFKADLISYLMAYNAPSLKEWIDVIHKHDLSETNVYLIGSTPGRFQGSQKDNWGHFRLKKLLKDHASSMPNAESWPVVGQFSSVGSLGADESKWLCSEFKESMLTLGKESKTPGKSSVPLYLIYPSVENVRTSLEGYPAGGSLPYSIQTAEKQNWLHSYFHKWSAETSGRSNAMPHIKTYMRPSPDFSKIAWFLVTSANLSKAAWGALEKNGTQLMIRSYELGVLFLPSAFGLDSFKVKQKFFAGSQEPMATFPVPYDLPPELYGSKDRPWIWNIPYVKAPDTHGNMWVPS
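Signal: AlphaScreen proximity between streptavidin donor and anti-FITC acceptor beads on intact substrate. Reaction: Tdp1 1 nM, substrate 15 nM final, 5 min RT after 15 min compound preincubation.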
* marks the source's active call; other numbers are inactive results; ? = inconclusive; / = not tested or not shown; [ ] = another dose, or the depositor's remark. Unless noted, the call rests on the fitted dose curve; in most records, active means well fitted curve in the direction sought with a large enough effect; inconclusive means small, poorly fitted or top-dose-only effect, or another doubt; inactive means no such curve, though single readings can be large; an effect the other way counts as inactive or inconclusive. On the % scale 0 is the no-effect control and ±100 the full control effect.

SMILES	DT40 TDP1 CPT	TDP1 cell noCPT	IL1B secr inh	ELG1 DNA repair	Giardia killer	TDP1 block
COc1ccc(Nc2nc(Nc3ccc(OC)cc3OC)nc(N3CCOCC3)n2)c(OC)c1	15µM*	13µM*	/	/	/	/
CCCn1c(=O)c(C(=O)NNS(=O)(=O)c2ccc(NC(=O)OC)cc2)c(O)c2ccccc21	-16%	-44%	-14	17%	?	12%
Nc1ccn([C@H]2C[C@H](O)[C@@H](CO)O2)c(=O)n1	12%	17%	15	?	-10	8%
COC(=O)CSc1nnc(CNC(=O)c2ccccc2F)n1-c1ccc(F)cc1	3%	?	-56*	3%	-7	7%
CCCCNC(=O)c1nc(-c2ccc(C(F)(F)F)cc2)oc1-c1ccccc1	-24%	-20%	-18	/	/	/
O=C(NCCc1ccccc1)c1ccc(Cn2c(SCc3cccc(F)c3)nc3cccnc32)cc1	7.3µM*	15µM*	/	/	/	/
COc1ccc(N(CC(=O)Nc2cccc(OC)c2)S(=O)(=O)c2c(C)nn(C)c2C)cc1	-25%	-28%	-13	-20%	14	6%
CCOC(=O)C1CCN(C(=O)CCCNC(=O)Cn2cnc3sc(C)c(C)c3c2=O)CC1	4%	0%	-68*	-8%	-17	-14%
N#C/C(=C\c1ccco1)C(=O)NCc1ccccc1	-4%	-10%	0	?	-3	4%
CC(C)CNC(=O)c1ccc(NC(=O)c2ccccc2[N+](=O)[O-])cc1	1%	-11%	-22	-7%	-1	-1%
CN(C(=O)COC(=O)c1ccc(C(C)(C)C)cc1)C1CCS(=O)(=O)C1 (stereo not given)	-1%	-3%	2	2%	-13	0%
O=c1[nH]cnc2c1[nH]c(=S)n2C1O[C@@H](CO)[C@H](O)[C@@H]1O (stereo not given in full)	-7%	-5%	/	/	-5	3%
C[C@H]1Cc2c(-c3ccccc3)nc3c(c2CO1)CN(C(=O)Nc1cccc(C#N)c1)CC3	/	/	/	/	/	6%[12.3 µM]
NC(=O)c1ccsc1NC(=O)c1ccc(S(=O)(=O)N2CCCc3ccccc32)cc1	16µM*	18µM*	0	21µM*	-2	-1%
Cc1ccc(-c2noc(CSc3nnc(Cc4ccccc4)n3-c3cccc(C)c3)n2)cc1	?	18µM*	?	-14%	-12	4%
O=C(Cc1ccccc1)c1c[nH]c(C(=O)C(Cl)(Cl)Cl)c1	2.9µM*	6.5µM*	-7	9%	17	/
O=S(=O)(NCC1CCCO1)c1ccc(S(=O)(=O)N(Cc2ccc(F)cc2)Cc2ccco2)cc1 (stereo not given)	?	?	0	-6%	2	3%
CC(C)N(C(=O)[C@H]1C[C@H](CC(=O)NCCCn2ccnc2)C(=O)N2CCc3c([nH]c4cc(-c5ccco5)ccc34)[C@]12C)C(C)C	-6%	-11%	0	9%	16	1%[56.1 µM]
Cc1cc(C)cc(NS(=O)(=O)c2ccc(NC(=S)NC(=O)c3cccs3)cc2)c1	21µM*	18µM*	?	-23%	-12	0%
Cc1ccc(C)c(S(=O)(=O)NCCCc2ccccc2)c1	32%	-15%	-57*	-2%	-12	/
CCCOc1ccc(C(=O)CCN2CCN(C(=O)OCC)CC2)cc1	2.3µM*	5.2µM*	0	30%	9	7%
Cc1ccc(-n2nc(C(=O)N3CCN(c4ccc(F)cc4)CC3)c(=O)n(C)c2=O)cc1	1%	-22%	/	/	/	2%
